From PubChem BioAssay AID743332 (Broad Institute, 2014)
Measured potencies and affinities stand elsewhere. Calls of active or inactive are those of the source.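 How the source made its calls: active means at least 35% decrease in signal relative to neutral control well mean; inactive means the rest, opposite-direction activity included.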

Biological target: Caspase-6 (Homo sapiens) (UniProt P55212)
Assay: inhibition of CASP6 peptide cleavage – biochemical, VEID-R110 fluorescence, dry powder retest, dose response (AID 743332)
Conditions: purified caspase-6, Z-VEID-R110 cleavage fluorescence; series mostly up to 35 µM; activity change, negative = inhibition: at the top concentration

Caspase-6 (Homo sapiens), sequence (P55212 24-179 limits assumed): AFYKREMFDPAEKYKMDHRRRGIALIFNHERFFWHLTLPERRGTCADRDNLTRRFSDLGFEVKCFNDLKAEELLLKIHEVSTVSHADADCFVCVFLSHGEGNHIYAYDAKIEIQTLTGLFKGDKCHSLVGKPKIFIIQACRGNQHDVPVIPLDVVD
Caspase-6 (Homo sapiens), sequence (P55212 194-293 limits assumed): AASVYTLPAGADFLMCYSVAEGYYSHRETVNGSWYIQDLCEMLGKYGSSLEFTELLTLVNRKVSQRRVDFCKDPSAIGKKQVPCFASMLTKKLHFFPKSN

Question: Which “activity change, negative = inhibition” value does the source give for `O=C(c1ccc2c(c1)OCCO2)N1CCN(S(=O)(=O)c2ccccc2)CC1` here?
Answer: Its value is 6.42% (inactive).

Question: `COc1ccc(S(=O)(=O)N2CCN(C(=O)c3ccccc3)CC2)cc1` was tested. Which “activity change, negative = inhibition” value did it give?
Answer: Its value is 1.2% (inactive).

Question: With `Cc1ccc(S(=O)(=O)N2CCN(C(=O)c3ccccc3)CC2)cc1` as the compound, how does the “activity change, negative = inhibition” value read?
Answer: The value was 8.23% (inactive).

Question: `O=C(c1ccoc1)N1CCN(S(=O)(=O)c2cccnc2)CC1` was tested. Which “activity change, negative = inhibition” value did it give?
Answer: Its value is 5.59% (inactive).

Question: With `O=C(c1ccccn1)N1CCN(S(=O)(=O)c2ccccc2)CC1` as the compound, how does the “activity change, negative = inhibition” value read?
Answer: Its value is 5.53% (inactive).

Question: Which “activity change, negative = inhibition” value does the source give for `CC(=O)Nc1ccc(C(=O)N2CCN(S(=O)(=O)c3ccc(C)cc3)CC2)cc1` here?
Answer: Its value is -10.9% (inactive).

Question: With `O=S(=O)(c1ccccc1)N1CCN(Cc2ccccc2)CC1` as the compound, how does the “activity change, negative = inhibition” value read?
Answer: Its value is 1.29% (inactive).

Question: `Cc1ccc(C(=O)N2CCN(S(=O)(=O)c3ccccc3)CC2)o1` was tested. Which “activity change, negative = inhibition” value did it give?
Answer: Its value is 0.801% (inactive).

Question: Which “activity change, negative = inhibition” value does the source give for `O=C(C1COc2ccccc2O1)N1CCN(S(=O)(=O)c2ccccc2F)CC1` (configuration not stated) here?
Answer: Its value is -2.1% (inactive).

Question: How did the “activity change, negative = inhibition” value turn out when `Cc1ccc(C(=O)N2CCN(S(=O)(=O)c3ccc(C)cc3)CC2)cc1` was run?
Answer: Its value is 4.57% (inactive).

Question: Which “activity change, negative = inhibition” value does the source give for `Cc1ccc(S(=O)(=O)N2CCN(C(=O)C3COc4ccccc4O3)CC2)cc1` (configuration not stated) here?
Answer: Its value is 5.54% (inactive).

Question: For `O=C(c1ccc(F)cc1)N1CCCN(S(=O)(=O)c2ccc(F)cc2)CC1`, which “activity change, negative = inhibition” value is on record?
Answer: The value was 5% (inactive).
